Compound activity deposited in PubChem BioAssay by several laboratories.
SENP6 block: SENP6 protease inhibitors, primary screen, biochemical, luminescence, uHTS. Sentrin-specific protease 6 (Homo sapiens), Q9GZR1. Recombinant SENP6 catalytic domain, aminoluciferin luminescence. inhibition, % at 10 µM. 330,000 tested, 1.8% active;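 active means inhibition above about 50% at the single tested dose, limit read from the data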;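 further: plate controls were DMSO wells with enzyme for no effect and DMSO wells lacking enzyme for full effect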
Target sequence (Q9GZR1 628-1112 limits assumed): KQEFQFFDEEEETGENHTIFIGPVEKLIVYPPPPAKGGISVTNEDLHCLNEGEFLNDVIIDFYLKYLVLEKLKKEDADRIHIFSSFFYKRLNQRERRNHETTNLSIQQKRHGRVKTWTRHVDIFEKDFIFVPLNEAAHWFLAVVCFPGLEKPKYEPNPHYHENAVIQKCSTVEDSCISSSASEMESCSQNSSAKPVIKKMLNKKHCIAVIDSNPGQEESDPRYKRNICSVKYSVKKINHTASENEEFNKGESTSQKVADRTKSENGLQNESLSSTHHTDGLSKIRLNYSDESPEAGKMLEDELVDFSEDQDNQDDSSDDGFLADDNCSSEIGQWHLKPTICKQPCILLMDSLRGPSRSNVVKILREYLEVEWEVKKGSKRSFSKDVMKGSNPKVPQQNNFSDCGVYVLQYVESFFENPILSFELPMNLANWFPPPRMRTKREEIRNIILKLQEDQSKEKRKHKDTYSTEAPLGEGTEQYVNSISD
HSP90 refold inh: HSP90 inhibitors, primary screen, cell lysate, luminescence; Heat shock protein HSP 90 (rabbit reticulocyte lysate; luciferase refolding); Rabbit reticulocyte lysate, luciferase refolding luminescence, 3 h; inhibition, % at 5.6 µM; 290,000 tested, 0.91% active;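 active means inhibition above the screen-wide mean plus 3 SD, computed separately per campaign, cut at about 16% in these data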;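 further: 0% = DMSO wells and 100% = 60 µM geldanamycin wells; inhibitors lower the luminescence because luciferase stays unfolded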
Platelet DG rel: inhibitors of platelet dense granule secretion, primary screen, cell-based, MLPCN, human platelets; human platelet-rich plasma, SFLLRN dense granule ATP release, luminescence; inhibition, %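 (compounds screened at 7.5 µM in platelet-rich plasma)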; 300,000 tested, 0.22% active; AID 1663, 2009;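 active means mean replicate score, as percent of positive control, at or above 50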
SENP8 block-1: SENP8 protease inhibitors, primary screen, biochemical, luminescence | Sentrin-specific protease 8 (Homo sapiens), Q96LD8 | purified SENP8, Z-RLRGG-aminoluciferin cleavage | inhibition, % at 10 µM | 330,000 tested, 1.2% active; in the data active means inhibition above about 50%
SENP7 inh: SENP7 protease inhibitors, primary screen, biochemical, luminescence, uHTS | inhibition, % at 5 µM | Sentrin-specific protease 7 (Homo sapiens), Q9BQF6 | recombinant SENP7, Z-RLRGG-aminoluciferin luminescence, 40 min | 330,000 tested, 1.5% active;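 active means inhibition above about 50% at the single test dose, limit read from the data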;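 further: plate controls were DMSO with enzyme for no effect and no enzyme buffer wells for full effect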
SENP8 block-2: human SENP8 protease inhibitors, primary screen, biochemical, fluorescence, Nedd8 protein substrate, uHTS | recombinant SENP8 | Sentrin-specific protease 8 (Homo sapiens), Q96LD8 | 360,000 tested, 0.64% active | inhibition, % at 20 µM; in the data active means inhibition mostly above about 40%, no sharp cut-off; inactive means mostly below about 27%
SENP8 confirm: SENP8 protease inhibitors, retest, confirmation, biochemical, luminescence, single concentration | shares compounds with SENP7 inh | 6,200 tested, 40% active | inhibition, % at 12.5 µM | Recombinant SENP8, Z-RLRGG-aminoluciferin luminescence, 60 min;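 active means mean inhibition across replicates above about 50%, limit read from the data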
SENP6 confirm: SENP6 protease inhibitors, confirmation, biochemical, luminescence, single concentration; recombinant SENP6, Z-RLRGG-aminoluciferin luminescence; inhibition, % at 12.5 µM; shares compounds with SENP7 inh; 6,200 tested, 58% active
SENP7 confirm: SENP7 protease inhibitors, retest, confirmation, biochemical, luminescence, single concentration; shares compounds with SENP7 inh; recombinant SENP7, Z-RLRGG-aminoluciferin luminescence, 40 min; inhibition, % at 12.5 µM; 6,200 tested, 69% active; AID 488917, 2010
Casp3 SENP sel: caspase-3 protease inhibitors, confirmation, selectivity assay for SENP inhibitor project, biochemical, single concentration; inhibition, % at 12.5 µM; AID 488918, 2010; purified caspase-3, Z-DEVD-aminoluciferin luminescence, 60 min; shares compounds with SENP7 inh; 6,200 tested, 60% active;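 active means mean inhibition above about 50%, limit read from the data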;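 further: plate controls were enzyme with DMSO for no effect and wells without caspase-3 for full effect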
SENP luc ctr: interferes with luciferase luminescence in SENP counter-screen | shares compounds with SENP7 inh | Pre-incubated SENP8/Z-RLRGG-aminoluciferin, luciferase luminescence interference | inhibition, % at 12.5 µM | 6,200 tested, 39% active | AID 488919;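 active means mean inhibition above about 50% when retested at one dose, limit read from the data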;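 further: plate controls were DMSO wells with completed reaction for no effect and substrate without enzyme for full effect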
* marks the source's active call; other numbers are inactive results; i = inactive; . = no result given. A selection: hits, their analogues and other compounds. The true share with any hit is near 2.8%.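 How the source made its calls, unless noted: active means mean inhibition above about 50% in the one-dose retest (limit read from the data); inactive means the rest.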

SMILES	SENP6 block	HSP90 refold inh	Platelet DG rel	SENP8 block-1	SENP7 inh	SENP8 block-2	SENP8 confirm	SENP6 confirm	SENP7 confirm	Casp3 SENP sel	SENP luc ctr
Cc1ccc(Nc2nc3nonc3[nH]c2=O)cc1Cl	79.8*	1.6	-2.3	50.0*	9.4	-12.0	68.5*	63.8*	75.3*	34.5	70.1*
CCOC(=O)C1=C(C)NC(C)=C(C(=O)OCC)C1C(=O)OCC(=O)NCc1ccc(F)cc1	2.0	.	.	5.0	-2.1	i	.	.	.	.	.
O=C(Nc1nnc(C(F)(F)F)s1)c1cccnc1	55.4*	-2.1	-1.7	19.9	48.5	-3.7	54.3*	53.8*	87.9*	84.6*	66.0*
Cc1ccc(S(=O)(=O)/N=C(/c2ccccc2)N2CCOCC2)c(C)c1	-0.4	-2.8	-1.4	-8.5	3.1	1.2	.	.	.	.	.
CSc1nnc(-c2ccccc2Cl)o1	-15.7	5.3	4.0	1.4	-0.7	15.3	.	.	.	.	.
COc1ccc(C(N)c2nccc3cc(OC)c(OC)cc23)cc1OC (stereo not given)	75.1*	12.9	-4.0	49.3	69.8*	-83.4	-25.8	-13.1	-5.7	-9.1	-6.9
O=C1COc2ccc(N3C(=O)C=CC3=O)cc2N1	-25.3	-2.6	34.2	-3.1	5.7	.	.	.	.	.	.
Cc1ccc(N/C=C/C(=O)c2ccccc2)cc1Br	63.0*	11.3	2.4	45.0	82.8*	-153.1	3.8	4.1	5.6	22.8	10.8
Cc1cc(C)n(CCc2nc(-c3ccc(-c4ccccc4)cc3)cs2)n1	83.1*	0.8	6.2	19.5	79.5*	3.5	26.8	49.6	68.0*	36.1	21.1
CC(=O)/C(=C/N(C)C)C(=O)Nc1ccc(Cl)cc1Cl	10.3	-3.5	1.5	77.6*	4.8	1.3	70.2*	65.6*	91.8*	81.4*	77.4*
Cc1ccc(S(=O)(=O)N2CCN(C(=O)COC(=O)COc3ccccc3C(C)C)CC2)c(C)c1	.	.	.	.	.	10.4	.	.	.	.	.
COc1ccc(-c2cc(-c3ccccc3O)[nH]n2)cc1	97.5*	5.1	8.6	92.3*	94.0*	28.9	96.0*	96.6*	102.1*	77.9*	94.5*
O=c1oc2ccccc2cc1-c1nc2ccccc2o1	89.6*	-2.9	0.5	71.6*	85.0*	-293.3	53.6*	85.5*	97.7*	93.8*	28.1
O=C(Nc1ccc2c(c1)OCCO2)C1c2ccccc2OCC(=O)N1CCc1c[nH]c2ccccc12 (stereo not given)	.	.	.	.	.	3.8	.	.	.	.	.
COCCN(C(=S)Nc1c(C)cccc1C)C(C)c1ccco1 (stereo not given)	8.8	-1.7	18.1	3.5	13.3	17.0	.	.	.	.	.
c1cn2cc(-c3ccc4c(c3)OCO4)nc2s1	72.6*	7.3	7.3	50.2*	63.8*	13.7	59.3*	56.4*	85.3*	79.0*	71.9*
O=C(Nc1cccc2ccccc12)N1CCN(c2ccccc2)CC1	10.7	-1.7	.	-6.0	2.8	-461.9	.	.	.	.	.
O=C1/C(=C/c2ccccn2)COc2ccccc21	-30.3	3.0	-0.9	-7.0	-8.8	-5.5	.	.	.	.	.
